HDAC3 inhib: human HDAC3 inhibition; inhibition, % at 8.3 µM; recombinant HDAC3, fluorogenic peptide/trypsin coupled, fluorescence; AID 2718; 320,000 compounds, 0.15% hits; O15379; in the data active = inhibition above about 26%, passing the limit was not always enough; inconclusive = no clear call, values can overlap the other calls
LANA-H2A inh: blocks KSHV LANA binding to histone H2A/H2B | Q9QR71 | cell-free LANA-H2A/H2B peptide, fluorescence polarization | inhibition, % (test concentration not listed) | 320,000 compounds, 0.6% hits; in the data active = inhibition mostly above about 10%, no sharp cut-off; inactive = mostly below about 6.7%
DSG3 Ab inh: inhibitors of pemphigus antibody binding to human desmoglein-3. 310,000 compounds, 0.48% hits. DSG3-coupled beads, scFv-anti-DSG3-GFP binding, flow cytometry; active compounds read low. AID 588358. binding (percent of control), % at 10 µM. P32926;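 active = binding more than 3 SD below its plate's average and above zero; inconclusive = below that plate limit but binding exactly zero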;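 also: hits lower antibody fragment binding to DSG3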
PKD1 inh: PKD1 (human) kinase inhibition. 200,000 compounds, 0.056% hits. inhibition, % (concentration not given with the values). Q15139. PKD1 kinase fluorescence polarization assay
VLA-4 inh: inhibition in a human VLA-4 binding assay; P13612; VLA-4 expressing cells, ligand binding flow cytometry; inhibition, % (about 7 µM as worked out from the volumes in the protocol); 330,000 compounds, 0.2% hits
GRK2 aptamer HTS: inhibitors of human GRK2 displacing RNA aptamer. P25098. bead flow cytometry, FAM-aptamer displacement from GRK2. inhibition of aptamer binding, % at 10 µM. AID 488847. 330,000 compounds, 0.59% hits;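 active = inhibition of aptamer binding above 40%, roughly 3 SD of noise, on plates passing a quality check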;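 also: median bead fluorescence of bound FAM aptamer so fluorescent compounds give negative values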
Starred values were filed as active, the others as inactive; ? = inconclusive; nt = not tested or not shown; + = active, no number. Compounds with a hit are over-represented: about 1.8% of the library has one in this group of screens. Rule as the data show it, unless noted: active = inhibition above about 50%; inactive = the rest.

SMILES	HDAC3 inhib	LANA-H2A inh	DSG3 Ab inh	PKD1 inh	VLA-4 inh	GRK2 aptamer HTS
Cc1cc(C)nc(N(C#N)Cc2cccc(Cl)c2)n1	3.3	-1.6	98.5	-1.3	47.6	4.0
CNC(=O)COC(=O)/C=C/c1ccco1	9.9	-7.1	100.3	1.4	-1.5	4.0
COc1ccc(C(=O)NCc2nnc(SCC(=O)NO)n2Cc2ccccc2)cc1	90.5*	-4.1	97.0	-1.4	2.2	1.0
C=CCOc1ccc(/C(O)=C2/C(=O)C(=O)N(CCCN3CCOCC3)C2c2ccc(OC)cc2)cc1 (centres undefined)	0.3	15.5*	95.8	-2.9	-7.6	0.0
CCc1nn(CC(=O)NCCc2ccc(S(N)(=O)=O)cc2)c(=O)c2cc3sccc3n12	-2.6	-1.5	82.5*	nt	9.5	0.0
Cc1cc(Cl)cc(C)c1OCCCCCn1ccnc1	?	-0.6	110.0	nt	0.0	0.0
O=C(CCc1nc(-c2ccccc2F)no1)Nc1ccc(Oc2ccccc2)cc1	26.9*	-2.6	nt	-4.1	-7.1	1.0
Cc1sc2nc(CSc3cccc(C(F)(F)F)c3)[nH]c(=O)c2c1C	0.2	4.2	104.9	-2.9	41.2	2.0
O=C1CSC(c2ccncc2)N1Cc1ccco1 (centres undefined)	-5.0	-1.4	80.1*	-5.4	2.3	2.0
O=C(CC(O)c1ccncc1)c1ccccc1O (centres undefined)	nt	nt	96.8	nt	nt	nt
CSc1cccc(NS(=O)(=O)c2ccc(-c3coc(C)n3)cc2)c1	4.5	0.5	3.0*	nt	2.4	3.0
Cn1c(N)c(S(=O)(=O)N2CCN(c3ccccc3Cl)CC2)c(=O)n(C)c1=O	10.4	-2.1	98.6	nt	10.3	1.0
CC(C)CC(=O)N1CCN(Cc2ccc(C(F)(F)F)cc2)CC1	-4.0	0.7	123.0	nt	3.4	3.0
COc1ccc(NS(=O)(=O)c2ccc(-c3coc(C)n3)cc2)cc1OC	6.7	5.3	106.1	nt	2.4	0.0
COc1ccccc1C(=O)NCCN=C1NS(=O)(=O)c2ccccc21	-1.7	-5.4	nt	nt	13.0	1.0
Cc1onc(-c2ccccc2)c1C(=O)NC(=S)NNC(=O)c1cccnc1	6.2	1.2	115.8	0.8	-8.4	0.0
CN1c2ccccc2C(O)=C(C(=S)Nc2ccc(Cl)cc2)S1(=O)=O	7.0	4.3	95.0	-1.7	4.9	61.0*
CCOc1ccc(NC(=O)CSc2nc3ccccc3nc2N2CC(C)OC(C)C2)cc1 (centres undefined)	-10.1	-2.6	107.7	nt	-7.8	3.0
CCOc1ncccc1C(=O)NCCN1C(=O)S/C(=C/c2cccs2)C1=O	-1.9	-1.8	79.5*	5.4	-7.4	2.0
Cc1c(C(=O)NCc2ccc3c(c2)OCO3)sc2nc(-c3ccccc3)cn12	1.2	-0.8	57.5*	-1.0	8.9	0.0
CN1CCN(C(=O)c2ccc(NS(=O)(=O)c3cccc([N+](=O)[O-])c3)cc2)CC1	nt	nt	99.9	nt	nt	nt
CCN(CC)S(=O)(=O)c1ccc(N/N=C/c2ccc(OC)c(OC)c2OC)nc1	13.1	-2.7	98.7	-1.6	11.7	1.0
CCN1/C(=C/c2ccc3cc(C)ccc3[n+]2CC)Sc2cc(C)ccc21	nt	nt	110.8	-5.2	nt	nt
COc1cccc(-c2sc3ccc(OC)cc3c2-c2ccc(OC)cc2F)c1	-3.0	-2.0	100.9	nt	14.6	0.0
Cc1cc(-c2csc(N)n2)c(C)n1Cc1ccco1	-3.0	-1.4	71.5*	-0.2	-1.6	1.0
SMILES	HDAC3 inhib	LANA-H2A inh	DSG3 Ab inh	PKD1 inh	VLA-4 inh	GRK2 aptamer HTS
CCCCc1c(O)nc(SCC(=O)c2ccccc2)[nH]c1=O	45.6*	8.2	101.3	-6.4	-0.8	1.0
CCN(CC)CCNC(=O)c1cn(CC)c2ccc(S(=O)(=O)N3CCOCC3)cc2c1=O	2.1	8.5*	96.6	nt	-7.4	0.0
O=C(COC(=O)CNC(=O)c1ccc([N+](=O)[O-])o1)Nc1ncc(C(F)(F)F)cc1Cl	-6.9	-1.1	87.3	nt	-2.4	0.0
COCCNC(=O)CSc1nnc(CCCN2C(=O)c3cccc4cccc(c34)C2=O)n1-c1ccccc1	-0.6	1.7	94.8	-4.9	8.0	2.0
O=C(Nc1ccc(O)c(-c2nc3ccccc3s2)c1)c1cc(=O)c2ccccc2o1	-0.9	-4.3	132.6	-0.9	1.5	90.0*
O=C(COc1ccccc1)Nc1cc(Cl)ccc1Cl	-7.4	-1.2	80.2*	nt	3.6	0.0
Cc1ccc(S(=O)(=O)N2CCOCC2)cc1C(=O)NC1CCCC1	-8.2	0.6	91.5	nt	6.2	0.0
